Sampled rows, rich in hits. Any-hit rate of the full collection: about 5.6%.
CtBP-E1A blk = qHTS Assay for Inhibitors of the CtBP/E1A Interaction; CtBP / adenovirus E1A interaction (AlphaScreen); AlphaScreen GST-E1A/His-CtBP binding, 1536-well; stronger effect = lower value; activity change, % (test concentration not listed); 340,000 compounds, 0.49% hits; in the data active = activity change below about -65%; inconclusive = mostly about -30% to -63%
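Protein mix (5X: 125 nM each GST-E1A, His-CtBP) was incubated with pinned compound 2 h at 37 deg C in dark, in 50 mM Tris pH 8.0 buffer with 300 mM NaCl. Glutathione donor and nickel acceptor beads followed; AlphaScreen signal read after 1 h.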
PKM2 activator = qHTS Assay for Activators of Human Muscle isoform 2 Pyruvate Kinase | Potency, µM (series often up to 57.5 µM), without a hit: at the highest dose activation, most hits filed as activators | AID 1631, 2009 | purified PKM2, Kinase-Glo ATP luminescence, activation; response scale: 0% is enzyme alone, no compound | Pyruvate kinase PKM (Homo sapiens), P14618 | 260,000 compounds, 0.34% hits; note: potency is the fitted concentration of half-maximal effect; nearly all actives have a fitted effect of over 55% in size
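ATP formation by purified human PK-M2, quantified via coupled luciferase luminescence after 1 h at room temperature with 0.1 mM ADP and 0.5 mM PEP final.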
RORgamma inh = qHTS for inhibitors of ROR gamma transcriptional activity. Nuclear receptor ROR-gamma (Mus musculus), P51450. Drosophila S2 Gal4-RORgamma UAS-luciferase reporter, 20 h. Potency, µM (doses to about 53.6 µM), inactives show at the top dose activity change, negative = inhibition, actives largely listed as inhibitors. 310,000 compounds, 5.4% hits; note: potency is the fitted concentration of half-maximal effect; nearly all actives have a fitted effect of over 60% in size
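Compounds are pin-transferred onto Drosophila Schneider cells expressing a copper-inducible Gal4–ROR gamma transactivation domain fusion. After 1 hr, copper sulfate is added to 700 uM final; luciferase is read 20 hr later.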
Six1-Eya2 inh = qHTS Assay for Inhibitors of the Six1/Eya2 Interaction | Homeobox protein SIX1 (Homo sapiens) + Protein phosphatase EYA2 (Homo sapiens), … | AlphaScreen GST-Six1/His-Eya2 binding, biochemical; stronger effect = lower value | activity change, % (no concentration beside the values) | 360,000 compounds, 0.56% hits; in the data active = activity change below about -65%; inconclusive = mostly about -30% to -63%
Target sequence (O00167 whole entry, looked up): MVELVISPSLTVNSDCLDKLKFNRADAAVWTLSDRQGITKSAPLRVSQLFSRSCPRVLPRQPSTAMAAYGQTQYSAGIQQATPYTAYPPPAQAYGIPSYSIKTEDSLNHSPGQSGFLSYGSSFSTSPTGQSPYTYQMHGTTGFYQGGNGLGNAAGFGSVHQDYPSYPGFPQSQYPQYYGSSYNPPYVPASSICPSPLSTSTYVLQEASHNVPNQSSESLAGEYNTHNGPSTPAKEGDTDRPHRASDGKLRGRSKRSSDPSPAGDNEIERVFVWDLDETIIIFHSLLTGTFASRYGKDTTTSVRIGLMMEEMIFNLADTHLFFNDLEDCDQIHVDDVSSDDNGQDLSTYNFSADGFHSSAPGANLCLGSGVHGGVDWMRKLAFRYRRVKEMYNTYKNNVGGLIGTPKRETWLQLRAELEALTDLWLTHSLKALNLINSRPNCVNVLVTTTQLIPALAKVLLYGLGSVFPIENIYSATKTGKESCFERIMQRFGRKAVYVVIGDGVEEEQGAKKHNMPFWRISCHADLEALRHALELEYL
Target sequence (Q15475 whole entry, looked up): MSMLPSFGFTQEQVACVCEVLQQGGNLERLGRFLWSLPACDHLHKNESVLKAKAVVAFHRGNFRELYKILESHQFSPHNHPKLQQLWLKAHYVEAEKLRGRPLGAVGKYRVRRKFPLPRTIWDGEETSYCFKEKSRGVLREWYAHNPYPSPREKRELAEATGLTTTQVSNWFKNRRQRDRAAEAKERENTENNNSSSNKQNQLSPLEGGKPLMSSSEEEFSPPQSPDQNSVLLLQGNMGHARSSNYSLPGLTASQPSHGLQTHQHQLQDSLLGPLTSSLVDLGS
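Six1/Eya2 binding was read as AlphaScreen signal after compounds were pinned into GST-Six1 plus His-tagged Eya2 (5X stock 250/500 nM) in pH 8.0 Tris/NaCl/TCEP buffer, beads added, then incubated 1 h, 37 C, dark.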
Gal4-VP16 FLuc = VP16 counterscreen qHTS for inhibitors of ROR gamma transcriptional activity; Drosophila S2 Gal4-VP16 UAS-luciferase, luminescence, 20 h; Potency, µM (top dose mostly 53.6 µM), without a hit: at the highest dose activity, negative = inhibition, most hits filed as inhibitors; 310,000 compounds, 3.5% hits; AID 2546, 2010;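 note: Gal4-VP16 expression switched on by copper sulfate through the metallothionein promoter; potency is the fitted concentration of half-maximal effect; nearly all actives have a fitted effect of over 50% in size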
Active calls of the source: *; ! = not active in a repeat; [ ] = remark or other dose. Unless noted, calls come from the whole dose curve; as a rule, active = well fitted curve in the direction sought with a large enough effect; inconclusive = small, poorly fitted or top-dose-only effect, or another doubt; inactive = no such curve, though single readings can be large; an effect the other way counts as inactive or inconclusive. % is set by controls: 0 for no effect and ±100 for the full control effect.

What do the screens show for `COc1ccc(NC(=S)N/N=C2\CC(C)(C)Oc3ccc(O)cc32)cc1`?
CtBP-E1A blk: inconclusive; PKM2 activator: 8%; RORgamma inh: 6.3µM*; Six1-Eya2 inh: inconclusive; Gal4-VP16 FLuc: 5.6µM*

What do the screens show for `O=C(OCC(=O)N1CCc2ccccc21)c1cncc(Br)c1`?
CtBP-E1A blk: 4; PKM2 activator: -14%; RORgamma inh: -36%; Six1-Eya2 inh: -1; Gal4-VP16 FLuc: 1%

What do the screens show for `O=C(NC1CCCCC1)C(c1cccc2ccccc12)n1c(=O)c(-c2ccco2)nc2ccccc21` (stereo not drawn)?
CtBP-E1A blk: 3; Six1-Eya2 inh: -15

Results for Nc1ccc2oc3ccccc3c2c1 ?
CtBP-E1A blk: -17; PKM2 activator: 0%; RORgamma inh: 29%; Six1-Eya2 inh: 5; Gal4-VP16 FLuc: 18%

Results for CCOC(=O)[C@H]1[C@H]2COc3ccc(OC)cc3[C@@H]2N2C(=O)CN(Cc3ccccc3)C(=O)[C@@]12C ?
CtBP-E1A blk: -3; Six1-Eya2 inh: -1

What do the screens show for `Cc1cc(C)n(CC2CC(=O)N(c3ccc(F)c(Cl)c3)C2=O)n1` (stereo not drawn)?
CtBP-E1A blk: 4; PKM2 activator: -11%; RORgamma inh: 14µM*; Six1-Eya2 inh: 6; Gal4-VP16 FLuc: 4%

What do the screens show for `Cn1ncc(Cl)c1C(=O)N1CCN(c2ccccc2)CC1`?
CtBP-E1A blk: -5; PKM2 activator: -1%; RORgamma inh: -1%; Six1-Eya2 inh: -19; Gal4-VP16 FLuc: 4%

Results for COc1cccc(C(=O)Nc2nc3c(s2)CN(C)CC3)c1 ?
CtBP-E1A blk: 0; PKM2 activator: 4%; RORgamma inh: 15%; Six1-Eya2 inh: 7; Gal4-VP16 FLuc: 13µM*

What do the screens show for `O=C(O)c1ccc2c(c1)C(=O)N([C@@H](Cc1ccc(O)cc1)C(=O)O)C2=O`?
RORgamma inh: 2µM*; Gal4-VP16 FLuc: 6.3µM*

Results for O=C(COC(=O)C1=COCCO1)NCc1ccc(Cl)cc1 ?
PKM2 activator: -12%; RORgamma inh: 16%; Six1-Eya2 inh: 4; Gal4-VP16 FLuc: -9%

What do the screens show for `O=C(NC(=S)NCc1ccco1)c1ccc(Br)cc1`?
CtBP-E1A blk: 3; PKM2 activator: 0%; RORgamma inh: 14µM*; Six1-Eya2 inh: -21; Gal4-VP16 FLuc: 16µM*

What do the screens show for `Cn1cccc1/C=N/NC(=O)c1cccs1`?
RORgamma inh: inconclusive; Six1-Eya2 inh: -10; Gal4-VP16 FLuc: inconclusive

Results for CCCN(CCC)C(=S)NC(=O)c1ccc(Cl)cc1Cl ?
CtBP-E1A blk: 6; PKM2 activator: -3%; RORgamma inh: 0.28µM*; Six1-Eya2 inh: 2; Gal4-VP16 FLuc: 0.89µM*

Results for Nc1ncnc2c1nc(N1CCCCC1)n2[C@@H]1O[C@@H]2COP(=O)(O)O[C@H]2[C@H]1O ?
RORgamma inh: 4%; Gal4-VP16 FLuc: 0%

How did Cn1c(=O)c(=O)n(C)c2cc([N+](=O)[O-])c([N+](=O)[O-])cc21 do in these assays?
CtBP-E1A blk: 10; PKM2 activator: 1%; RORgamma inh: 7.9µM*; Six1-Eya2 inh: -10; Gal4-VP16 FLuc: inconclusive

Results for COC(=O)c1c(NC(=O)c2cccc(S(=O)(=O)N3CCN(C)CC3)c2)sc(C)c1C ?
CtBP-E1A blk: 0; Six1-Eya2 inh: -2

What do the screens show for `CC(C)(C)OC(=O)[C@H](Cc1ccccc1)NC(=O)c1nc[nH]c1C(=O)N[C@@H](Cc1ccccc1)C(=O)OC(C)(C)C`?
CtBP-E1A blk: -17; PKM2 activator: -3%; RORgamma inh: 7.9µM*; Six1-Eya2 inh: -9; Gal4-VP16 FLuc: inconclusive

What do the screens show for `COc1cccc(/C=N/NC(=O)c2c(-c3ccccc3)noc2C)c1O`?
CtBP-E1A blk: -91*; PKM2 activator: -5%; RORgamma inh: 0.35µM*; Six1-Eya2 inh: -90*; Gal4-VP16 FLuc: 2µM*

Results for O=C(Nc1nc2n(n1)C(c1ccc(F)cc1)CC(c1ccccc1)N2)c1ccco1 (stereo not drawn) ?
CtBP-E1A blk: 4; PKM2 activator: -1%; RORgamma inh: 3.2µM*; Six1-Eya2 inh: 2; Gal4-VP16 FLuc: 7.1µM*

How did Cc1ncc(CO)c(/C=N/NC(=O)c2ccccc2Br)c1O do in these assays?
CtBP-E1A blk: -83*; PKM2 activator: -22%; RORgamma inh: 10µM*; Six1-Eya2 inh: -90*; Gal4-VP16 FLuc: 18µM*

How did COc1cc(/C=C(\C#N)c2nc3ccccc3s2)ccc1OCC(=O)Nc1ccccc1 do in these assays?
CtBP-E1A blk: 5; PKM2 activator: -1%; RORgamma inh: 0.13µM*; Six1-Eya2 inh: 0; Gal4-VP16 FLuc: -20%

Results for CCOc1ccc2nc(NC(=O)c3ccco3)sc2c1 ?
CtBP-E1A blk: -3; PKM2 activator: -3%[11.5 µM]; RORgamma inh: inconclusive; Six1-Eya2 inh: -2; Gal4-VP16 FLuc: inconclusive

How did CCOC(=O)C1=NO[C@@]2(C=C(Br)C3(OCCCO3)[C@H]3O[C@H]32)C1 do in these assays?
RORgamma inh: -17%[10 µM]; Gal4-VP16 FLuc: 3%[10 µM]

What do the screens show for `O=C(NC(=S)Nc1ccccc1[N+](=O)[O-])c1cncc(Br)c1`?
PKM2 activator: -11%; RORgamma inh: 7.1µM*; Six1-Eya2 inh: -11; Gal4-VP16 FLuc: 5.6µM*

How did COc1ccc(C(=O)NC(=S)Nc2ccccc2[N+](=O)[O-])cc1OC do in these assays?
CtBP-E1A blk: -6; PKM2 activator: -1%; RORgamma inh: 7.1µM*; Six1-Eya2 inh: -5; Gal4-VP16 FLuc: 17%

Results for COc1ccc(S(=O)(=O)N2CCC(C(=O)NCCC(=O)NCc3cccnc3)CC2)cc1 ?
CtBP-E1A blk: -8; Six1-Eya2 inh: 5

Results for COc1cccc2sc(NN)nc12 ?
CtBP-E1A blk: -2; PKM2 activator: -20%; RORgamma inh: 13µM*; Six1-Eya2 inh: -20; Gal4-VP16 FLuc: 22µM*

Assay outcomes: PubChem BioAssay, National Center for Advancing Translational Sciences (NCATS)
